Shown are actives, neighbours in structure and some others; about 1.2% of the full set was active somewhere.
GRK2 inh: compounds blocking aptamer binding on GRK2 – biochemical, human GRK2, bead flow cytometry, HTS, primary screen. FAM-aptamer displacement from GRK2. inhibition of aptamer binding, % at 10 µM. hit rate 0.59% among 330,000. Beta-adrenergic receptor kinase 1 (Homo sapiens), P25098. AID 488847, 2010;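 active = inhibition of aptamer binding above 40%, roughly 3 SD of noise, on plates passing a quality check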;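 also: median bead fluorescence of bound FAM aptamer so fluorescent compounds give negative values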
MIN6 prolif: inducers of MIN6 beta-cell proliferation, primary screen, ATP luminescence, uHTS | MIN6 cells proliferation, ATPlite luminescence, 48 h; cells starved in 0.2% serum; 100% = growth in 10% serum | proliferation, % at 10 µM | hit rate 0.29% among 330,000 | AID 2380, 2010;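 active = compounds whose signal lies at least 3.5 SD above the mean of all wells on their plate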;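 also: 0% = DMSO-treated cells in low-serum medium and 100% = 10% serum control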
Platelet DG rel: inhibitors of platelet dense granule secretion, primary screen, cell-based, MLPCN, human platelets; human platelet-rich plasma, SFLLRN dense granule ATP release, luminescence; inhibition, %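 (compounds screened at 7.5 µM in platelet-rich plasma)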; hit rate 0.22% among 300,000; AID 1663, 2009;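 active = mean replicate score, as percent of positive control, at or above 50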
NTR1 agonist: agonists of human NTR1, primary screen, imaging, U2OS cells, beta-arrestin-GFP, high content. Neurotensin receptor type 1 (Homo sapiens), P30989. NTR1-U2OS beta-arrestin-GFP spot imaging, agonist mode. activation, % at 20 µM. hit rate 0.17% among 330,000. AID 493036, 2011;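 active = activation at or above 40% of the spot to cytoplasm intensity ratio, with at least 20 cells analyzed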;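 also: 0% = DMSO without peptide and 100% = 100 nM NTR1 peptide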
Target sequence (P30989 whole entry, looked up): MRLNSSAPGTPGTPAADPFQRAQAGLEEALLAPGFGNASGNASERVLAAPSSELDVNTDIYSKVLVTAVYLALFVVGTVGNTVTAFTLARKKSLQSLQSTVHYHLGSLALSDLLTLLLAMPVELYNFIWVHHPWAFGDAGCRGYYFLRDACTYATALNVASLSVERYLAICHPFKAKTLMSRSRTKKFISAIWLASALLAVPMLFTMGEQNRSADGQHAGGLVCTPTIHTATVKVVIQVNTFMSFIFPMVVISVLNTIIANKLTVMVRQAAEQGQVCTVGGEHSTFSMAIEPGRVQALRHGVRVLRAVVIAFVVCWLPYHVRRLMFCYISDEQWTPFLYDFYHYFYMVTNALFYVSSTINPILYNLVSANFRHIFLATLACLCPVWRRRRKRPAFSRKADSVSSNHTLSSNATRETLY
NTR1 ag conf: NTR1 agonists, single-dose retest, confirmation, imaging, U2OS cells, beta-arrestin-GFP, single concentration; NTR1-U2OS beta-arrestin-GFP translocation imaging; hit rate 38% among 480; activation, % at 20 µM; shares compounds with NTR1 agonist;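 active = mean activation at 20 µM of at least 40%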;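 also: 0% = DMSO without peptide and 100% = 100 nM NTR1 peptide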
Starred values were filed as active, the others as inactive; ? = inconclusive; · = no result given.

SMILES | GRK2 inh | MIN6 prolif | Platelet DG rel | NTR1 agonist | NTR1 ag conf
Cc1ccc2c(c1)[nH]c1c(N3CCN(Cc4ccccc4)CC3)ncnc12 | 0 | -4 | 2 | 56* | 8
c1ccc2c(c1)OC(CCCN1CCCCC1)c1ccccc1S2 (configuration not stated) | 0 | -5 | 0 | 0 | ·
Cc1cccc(N2CCN(C(=O)C(Cc3ccccc3)n3cccc3)CC2)c1C (configuration not stated) | 0 | -7 | -3 | 1 | ·
CC(C)C[C@H]1CN=C(Nc2ccccc2)N1CC1CCC(C(C)(C)C)CC1 (some centres not stated) | 0 | -8 | · | 42* | 57*
CC(C)C(=O)N1CCN(c2ccc(NC(=O)c3ccc4c(c3)OCCO4)cc2Cl)CC1 | 0 | -4 | -2 | 90* | 85*
C/C(=N\NS(=O)(=O)c1ccccc1)c1ccc2c(c1)OCCO2 | 0 | 0 | -5 | -2 | ·
CC(=O)N1CCN(C(=O)CN2C(=O)NC(C)(c3ccc4ccccc4c3)C2=O)CC1 (configuration not stated) | 0 | 1 | · | 2 | ·
COc1ccc(C2c3[nH]c4ccccc4c3CCN2C(=O)c2ccccc2C(C)=O)c(F)c1 (configuration not stated) | 0 | -1 | -3 | 1 | ·
OCCNc1nc(Nc2ccccc2Oc2ccccc2)nc(N2CCCC2)n1 | 4 | 4 | -2 | 46* | 32
O=C(Nc1ccccc1C(=O)N1CCCC1)c1ccc(Cl)cc1Cl | 0 | -4 | -24 | 2 | ·
N#Cc1cccc(NC(=O)CN2CCN(Cc3ccccc3)CC2)c1 | 0 | 1 | 1 | 1 | ·
CC(C)(CNCc1ccccc1)NS(=O)(=O)c1ccccc1 | 0 | 1 | · | 0 | ·
COc1ccccc1CNC(=O)CCCC(=O)n1ncc2cc(C)ccc21 | 2 | -3 | -3 | 2 | ·
C[C@@H](NC(=O)c1[nH]cnc1C(=O)Nc1ccc(Cl)cc1)c1ccccc1 | 0 | -7 | · | 44* | 54*
Cc1ccc(NC(=O)c2cc(-c3ccc(F)cc3)on2)cc1C | 5 | -3 | 5 | 1 | ·
O=C(Nc1ncc(Cc2ccc(Cl)cc2Cl)s1)c1ccc([N+](=O)[O-])cc1 | 0 | -3 | 1 | 48* | 7
Cc1ccc2[nH]c3c(N4CCN(Cc5ccccc5)CC4)ncnc3c2c1 | 0 | -6 | 1 | 43* | 22
CC1CN(C(=O)CSc2nnc(-c3cccs3)n2N)CC(C)O1 (configuration not stated) | 0 | 0 | · | -1 | ·
C[C@H](CO)N1C[C@H](C)[C@@H](CN(C)Cc2ccncc2)Oc2ccc(NC(=O)CCCCCC(=O)Nc3ccccc3N)cc2C1=O | 0 | 0 | · | -1 | ·
O=S(=O)(c1ccc(N2CC=C(c3ccccc3)CC2)nc1)N1CCCC1 | 0 | -2 | 0 | 50* | 1
O=C(c1ccc(Cl)cc1)C(CN1CCCCC1)c1ccccc1 (configuration not stated) | 0 | -4 | 1 | 50* | 60*
O=C(COc1ccc2ccc(=O)oc2c1)Nc1cccc(S(=O)(=O)N2CCCCC2)c1 | 0 | -4 | · | 3 | ·
COc1ccc(CC(=O)Nc2ccc(N(C)C)c3ccccc23)cc1 | 17 | 1 | -3 | 0 | ·
Oc1ccc(/C=N/N2CCN(C3c4ccccc4-c4ccccc43)CC2)c(O)c1 | 4 | -5 | 0 | 43* | 6
O=C(NCCN1C(=O)S/C(=C\c2cccs2)C1=O)c1ccco1 | 0 | 5 | -12 | 2 | ·
SMILES | GRK2 inh | MIN6 prolif | Platelet DG rel | NTR1 agonist | NTR1 ag conf
O=C(O)C1=CC[C@@H](c2ccc(Cl)cc2)N(S(=O)(=O)c2ccc(Cl)cc2)[C@H]1c1ccccc1 | 0 | -4 | · | 40* | 4
CN(C)S(=O)(=O)c1ccc(-c2csc(N/N=C/c3ccc(O)cc3)n2)cc1 | 4 | -6 | 2 | 52* | 55*
O=C(NCC1CCCO1)c1cccc(NC(=O)c2ccc(Br)cc2)c1 (configuration not stated) | 5 | 4 | ? | 0 | ·
CCN(C(=O)CN1C(=O)COc2ccc(S(=O)(=O)N3CCCCCC3)cc21)c1cccc(C)c1 | 0 | -4 | -3 | 1 | ·
COc1ccc(N(CC(=O)NCCSCc2cccc(Cl)c2)S(C)(=O)=O)cc1Cl | 0 | -5 | 6 | 1 | ·
COc1ccc(C(CNS(=O)(=O)c2ccc(C)cc2)N2CCN(C)CC2)cc1 (configuration not stated) | 0 | -2 | 1 | 0 | ·
Nc1nc(Nc2ccccc2)nc(NC2CCCCC2)c1[N+](=O)[O-] | 0 | -5 | 1 | 87* | 33
O=[N+]([O-])c1ccc(-c2cnc(SC(c3ccccc3)c3ccccc3)[nH]2)cc1 | 2 | 0 | -13 | 54* | 18
CCOC(CNC(=O)C(=O)Nc1cc2c3c(c1)CCC(=O)N3CCC2)OCC | 0 | -2 | -5 | 0 | ·
O=C1ON=C(c2ccc(Cl)cc2)/C1=C/c1ccc(O)cc1 | 3 | -5 | 6 | 66* | 98*
O=C(Nc1nc(-c2ccccc2)cs1)c1ccc(N2CCOCC2)c([N+](=O)[O-])c1 | 3 | -3 | 10 | 70* | 37
COCCCN(C(=O)c1ccco1)c1nc(-c2ccc(OC)cc2)cs1 | 4 | -3 | 4 | 3 | ·
Cc1ccc(CNC(=O)C2CCCN(S(=O)(=O)c3cccnc3)C2)cc1 (configuration not stated) | 2 | 0 | 4 | 2 | ·
Cc1[nH]c2ccccc2c1/C=N/Nc1ccccc1[N+](=O)[O-] | 0 | -6 | 13 | 40* | 10
COc1cc(CCNC(=O)CCCn2c(=O)c3cccn3c3cccnc32)cc(OC)c1OC | 1 | 3 | -1 | 1 | ·
CC(=O)N/C(=C\c1ccccc1)C(=O)OC(C)C(=O)Nc1ccccc1F (configuration not stated) | 2 | -5 | · | 1 | ·
CCOc1ccc(NC(=O)CSc2nc3c([nH]c4ccccc43)c(=O)n2C)cc1 | 1 | -4 | -19 | -1 | ·
O=C(/C=C\c1ccccc1OC(=O)c1ccccc1F)c1cc2ccccc2o1 | 3 | 0 | 1 | 67* | 74*
CCN1CCN(CCNC(=O)c2ccc(/C=C3/Sc4ccccc4N(Cc4cccc(Cl)c4)C3=O)cc2)CC1 | 0 | -7 | 3 | 58* | 27
O=C(CC1CC2CCC1C2)NC1CCCCCCC1 (configuration not stated) | 0 | 1 | 6 | 1 | ·
COC(=O)c1ccc(/C=C/C(=O)OCC(=O)Nc2sccc2C(N)=O)cc1 | 0 | -5 | · | 45* | 77*
CN(C)c1ccc(-n2cccc2/C=C/[N+](=O)[O-])cc1 | 2 | -6 | -2 | 63* | 66*
CCOc1cc(N2CCOCC2)c(OCC)cc1NC(=O)c1nn(CC)c(=O)c2ccccc12 | 2 | -8 | · | 45* | 37
